Data reported in PubChem BioAssay AID2315 (National Center for Advancing Translational Sciences (NCATS), 2010).
Screen size: about 290,000 compounds; about 27,000 (9.3%) were called active. Rule as the data show it: active = inhibition mostly above about 28% (no sharp cut-off); inactive = mostly below about 43%. The entries come from a sample that favours actives as a whole.

Assay: A qHTS for Small Molecule Inhibitors of Shiga Toxin; also: 0% is about no effect
Details: Vero cells, Shiga toxin protein synthesis inhibition reporter; at 38.7 µM, active compounds read high

| Structure (SMILES) | inhibition |
| --- | --- |
| Cn1nnc2cc(C(=O)NCCC3=CCCCC3)ccc21 | 64.2% (active) |
| COc1cc2c(C(=O)O)c(C)n(C)c2c2ccccc12 | -4.47% (inactive) |
| Cc1ccc(NC(=O)OCCNC(=O)c2ccncc2)cc1 | 47.9% (inactive) |
| Cc1ccc(CNC(=O)[C@@H](NC(=O)Cc2ccccc2)C(C)C)cc1 | -12.1% (inactive) |
| Cc1c(Cl)cccc1NC(=O)NCc1ccc(C)n1C | -6.17% (inactive) |
| CCOC(=O)N1CCN(Cc2nnc(-c3ccccc3Cl)o2)CC1 | -5.19% (inactive) |
| Cc1cccc(N(C(=O)c2csnn2)C(C(=O)NCc2ccccc2)c2ccncc2)c1 (stereo unspecified) | -9.04% (inactive) |
| COc1ccccc1NC(=O)CCN1CCN(c2ccc(Cl)cc2)CC1 | -2.18% (inactive) |
| O=C(CSc1nnc(Nc2ccccc2)s1)Nc1cccnc1Cl | -14.8% (inactive) |
| CCOc1ccccc1OCCCNCc1ccccc1 | 8.72% (inactive) |
| COc1ccc(OC)c(NC(=O)c2ccc3c(c2)CCN3S(C)(=O)=O)c1 | -5.31% (inactive) |
| COc1ccc(OC)c(S(=O)(=O)N(C)CC(=O)N2CCN(c3ccccc3)CC2)c1 | -6.69% (inactive) |
| CCCCNC(=O)Nc1c(C)cc(SC#N)cc1C | 12.6% (inactive) |
| O=C(N/N=C\c1ccc(-c2ccc(Cl)c(Cl)c2)o1)C(=O)N1CCCC1 | -9.82% (inactive) |
| CC(=O)N1C(=O)C2(Nc3ccccc3N2)c2ccccc21 | -7.58% (inactive) |
| COc1ccc(CNc2c(CO)cnc3c2cnn3C)cc1 | -11.4% (inactive) |
| O=C(CCn1c(=S)[nH]c2cc3c(cc2c1=O)OCO3)NCc1ccc(Cl)cc1 | 1.66% (inactive) |
| CCN(CC)CCNC(=O)Cn1cnc2sc(C)c(S(=O)(=O)N3CCOCC3)c2c1=O | -2.57% (inactive) |
| CC(C)[C@@H](NC(=O)OC(C)(C)C)C(=O)NCC1CCC(C(=O)N[C@@H](Cc2ccccc2)C(=O)O)CC1 (stereo partly specified) | 2.35% (inactive) |
| O=C(/C=C/c1ccccc1[N+](=O)[O-])NCC1CCCO1 (stereo unspecified) | 28% (inactive) |
| C/C(=N/NC(=O)c1ccncc1)c1ccc2c(c1)OCO2 | 1.65% (inactive) |

| Structure (SMILES) | inhibition |
| --- | --- |
| Cc1cccc(NC(=O)NC2(C)CCS(=O)(=O)C2)c1 (stereo unspecified) | 11.8% (inactive) |
| O=C(CCn1nnnc1CN1CCOCC1)N1CCC(c2ccccc2Cl)C1 (stereo unspecified) | 11% (inactive) |
| Cc1cc(C)c(C#N)c(SCc2ccc3c(c2)OCO3)n1 | 26.6% (inactive) |
| COc1ccc2[nH]cc(CCN3C(=O)c4ccc(C(=O)O)cc4C3=O)c2c1 | 60.8% (active) |
| Cc1ccccc1Nc1c(-c2ccccc2)nc2ncccn12 | 19.2% (inactive) |
| COc1cc(/C=N\Nc2nc(-c3cccs3)c(NC(C)=O)s2)ccc1O | 34% (inactive) |
| CCOC(=O)C1CCN(S(=O)(=O)c2ccc3c(c2)N(C(C)=O)CCO3)CC1 | 15.1% (inactive) |
| CCC(C)Sc1nc2c(cnn2-c2ccc(F)cc2)c(=O)[nH]1 (stereo unspecified) | -5.58% (inactive) |
| Cc1ccc(Cl)cc1NC(=O)c1ccccn1 | 31.5% (active) |
| CCC(C(=O)NCc1cccnc1)n1nc(C)c2sc3ccccc3c2c1=O (stereo unspecified) | -2.63% (inactive) |
| O=C(CNC(=O)c1ccc(Br)o1)Nc1ccccc1 | -4.27% (inactive) |
| CN1CCN(c2ccccc2NC(=O)COc2ccc(C3CCCCC3)cc2)CC1 | 16.9% (inactive) |
| COC(=O)c1ccccc1SC1CC(=O)N(c2cccc(C)c2)C1=O (stereo unspecified) | 25.9% (inactive) |
| Cc1ccc(COc2ccc(C(=O)NN)cc2)cc1 | 30.5% (inactive) |
| COc1cccc(C(O)Cc2nc3ccccc3n2C)c1OC (stereo unspecified) | 10.7% (inactive) |
| O=C(c1cc(-c2ccc(O)cc2)on1)N1CCCc2ccccc21 | 91.2% (active) |
| Cc1cc(NC(=O)CSCc2ccccc2C)no1 | 48.6% (inactive) |
| Cc1ccc(CC(=O)Nc2ccc(OC(F)F)c(Cl)c2)cc1C | -4.66% (inactive) |
| Cn1c(CNc2nc(-c3ccccc3)cs2)nnc1SCC(=O)c1ccccc1 | -0.789% (inactive) |
| Cc1ccc(-c2nc(CS(=O)(=O)CC(=O)NCc3ccc4c(c3)OCO4)c(C)o2)cc1 | -3.19% (inactive) |
| Oc1oc(-c2ccccc2Br)nc1/C=N/c1ccccn1 | 102% (active) |

| Structure (SMILES) | inhibition |
| --- | --- |
| Cc1cccc(C)c1N1C(=O)CN(Cc2ccccc2)C1=S | -4.26% (inactive) |
| COC(=O)c1c(NC(C)=O)sc(C(=O)Nc2ccccc2OC)c1C | -23.1% (inactive) |
| NC(=O)N1CCc2ccccc21 | -9.66% (inactive) |
| COc1ccccc1CNS(=O)(=O)c1ccc(C)cc1 | 11.5% (inactive) |
| O=C1c2ccccc2NC(c2ccc(-c3cccc(Cl)c3)o2)N1O (stereo unspecified) | 58.1% (active) |
| Cc1ccc(S(=O)(=O)NCC2CCC(C(=O)N3CCOCC3)CC2)cc1 (stereo unspecified) | -3.33% (inactive) |
| Cc1cccc(NC(=S)Nc2ccc(Cl)c(Cl)c2)c1 | 17% (inactive) |
| CCc1ccc(Oc2coc3cc(O)ccc3c2=O)cc1 | 57.1% (active) |
| Cn1c(=O)[nH]c(=O)c2c1[nH]c(=S)n2Cc1ccccc1 | -6.6% (inactive) |
| O=C(/C=C/c1ccc2c(c1)OCCO2)c1ccc(O)cc1 | 56.9% (active) |
| Cc1ccc(CN2CCC(n3nccc3NC(=O)CCCc3ccccc3)CC2)o1 | 21.2% (inactive) |
| CCCN1C2=C(C(=O)CCC2)C(c2ccc(O)c(Br)c2)C2=C1CCCC2=O | 6.12% (inactive) |
| Cc1ccc(C)c(NC(=S)NNC(=S)Nc2ccc(C(C)C)cc2)c1 | 50.1% (active) |
| COc1ccc(/C=N/Nc2ncnc3sc4c(c23)CCCC4)cc1O | 79.2% (active) |
| O=C(CN1C(=O)c2cccnc2Oc2ccc(Cl)cc21)Nc1ccc(F)cc1 | -1.35% (inactive) |
| CC(C)CNC(=S)Nc1ccc(F)cc1 | 13.2% (inactive) |
| COc1ccc(NC(=O)C2CCC(CNC(=O)[C@@H]3Cc4ccccc4CN3)CC2)cc1 (stereo partly specified) | 8.69% (inactive) |
| O=C(CN1C(=O)COc2ccc(Cl)cc21)Nc1ccc(N2CCOCC2)cc1 | -16.6% (inactive) |
| COc1ccccc1N1CCN(S(=O)(=O)CCNC(=O)c2ccc(OC(C)C)cc2)CC1 | -4.39% (inactive) |
